Reference: PubChem BioAssay (NCI)
This is part of a sample that, as a whole, favours compounds with a hit. Of some 83,000 tested, about 20% had one in any assay.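 How to read the values: 0–100, growth inhibition (40 = 60% inhibited); 0, no net growth; -100 to 0, cell death (-40 = 40% of starting cells died; -100 = all dead).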 The source made the active and inactive calls. Rule for the calls: active = growth percent below 10; inactive = the rest.

Columns and labels:
Assay in all cases: NCI-60 one-dose screen, 48 h (100 = growth as untreated, 0 = no growth, -100 = all killed)
NCI-H23 lung = conditions: 10 µM unless noted
NCI-H322M lung = conditions: 10 µM unless noted
HOP-62 NSCLC = conditions: 10 µM unless noted
NCI-H460 lung = conditions: 10 µM unless noted
HOP-92 NSCLC = conditions: 10 µM unless noted
NCI-H522 lung = conditions: 10 µM
A549/ATCC NSCLC = conditions: 10 µM unless noted
786-0 renal = conditions: 10 µM unless noted
COLO 205 colon = conditions: 10 µM unless noted

Measured: growth

COc1cc2oc(-c3ccc(O)cc3)cc(=O)c2c(O)c1I
inactive: NCI-H23 lung 99.6% | NCI-H322M lung 108% | HOP-62 NSCLC 126% | NCI-H460 lung 101% | HOP-92 NSCLC 113% | NCI-H522 lung 86.2% | A549/ATCC NSCLC 96.7% | 786-0 renal 100%

O=c1oc2ccccc2cc1-c1csc(N=Nc2c(O)[nH]c3ccc(Br)cc23)n1
inactive: NCI-H23 lung 98.6% | NCI-H322M lung 102% | HOP-62 NSCLC 104% | NCI-H460 lung 100% | HOP-92 NSCLC 123% | NCI-H522 lung 99.5% | A549/ATCC NSCLC 93.8% | 786-0 renal 103%

CCOC(=O)c1[nH]c2cc(Cl)ccc2c1[C@@H](C(=O)NC(C)(C)C)N(CC)C(=O)CCCCC#Cc1cccc2c1CN(C1CCC(=O)NC1=O)C2=O (some centres undefined)
inactive: NCI-H23 lung 59.4% | NCI-H322M lung 13.5% | HOP-62 NSCLC 20.7% | NCI-H460 lung 13.9% | NCI-H522 lung 44.2% | A549/ATCC NSCLC 20.7% | 786-0 renal 13.5%
active: HOP-92 NSCLC 6.15%

O=C1/C(=C/c2ccc([N+](=O)[O-])cc2)Oc2ccc(O)cc21
inactive: NCI-H23 lung 75.8% | NCI-H322M lung 106% | HOP-62 NSCLC 50.6% | NCI-H460 lung 40.9% | HOP-92 NSCLC 93.7% | NCI-H522 lung 75.4% | A549/ATCC NSCLC 70.8% | 786-0 renal 96%

O=C(NC1CC1)c1cc2n(n1)CC(c1ccccc1)N2 (centres undefined)
inactive: NCI-H23 lung 100% | NCI-H322M lung 99% | HOP-62 NSCLC 102% | NCI-H460 lung 100% | HOP-92 NSCLC 85.3% | NCI-H522 lung 91.1% | A549/ATCC NSCLC 99.6% | 786-0 renal 101%

O=c1c2cc(F)ccc2oc2c(NCCNCCO)nc3ccccc3c12
inactive: NCI-H23 lung 53% | NCI-H322M lung 36.1% | HOP-62 NSCLC 35.5% | NCI-H460 lung 13.1% | HOP-92 NSCLC 38.4% | NCI-H522 lung 39.8% | A549/ATCC NSCLC 45.1% | 786-0 renal 42%

O=c1oc2ccccc2cc1-c1csc(N=Nc2c(O)[nH]c3ccc(Cl)cc23)n1
inactive: NCI-H23 lung 101% | NCI-H322M lung 105% | HOP-62 NSCLC 117% | NCI-H460 lung 99.9% | HOP-92 NSCLC 114% | NCI-H522 lung 98.4% | A549/ATCC NSCLC 89.6% | 786-0 renal 105%

CCCCCCCC/C=C\CCCCCCCCOc1cccc(CC(=O)NCC[N+]2(C)CCCC2)c1
inactive: NCI-H23 lung 75.9% | NCI-H322M lung 99.5% | HOP-62 NSCLC 69.5% | NCI-H460 lung 54.3% | HOP-92 NSCLC 92.7% | NCI-H522 lung 68.6% | A549/ATCC NSCLC 95% | 786-0 renal 93.9%

O=C1c2c(c3c4cc(Br)ccc4[nH]c3c3ccc4ccccc4c23)C(=O)N1O
inactive: NCI-H23 lung 95.7% | NCI-H322M lung 96.9% | HOP-62 NSCLC 79.6% | NCI-H460 lung 83.8% | HOP-92 NSCLC 140% | NCI-H522 lung 63.2% | A549/ATCC NSCLC 95.6% | 786-0 renal 106%

COc1ccc(/C=C2\Oc3cc(C)c(Cl)cc3C2=O)cc1OC
inactive: NCI-H23 lung 103% | NCI-H322M lung 107% | HOP-62 NSCLC 111% | NCI-H460 lung 103% | HOP-92 NSCLC 101% | NCI-H522 lung 82.7% | A549/ATCC NSCLC 98.3% | 786-0 renal 95.7%

COC(=O)c1c2c(c(C)[n+]([O-])c1C)C(=O)C=C(NCc1cccc(OC)c1)C2=O
active: NCI-H23 lung -69.2% | NCI-H322M lung -19.6% | HOP-62 NSCLC -15.1% | NCI-H460 lung -41.6% | HOP-92 NSCLC -43.6% | NCI-H522 lung -54.7% | A549/ATCC NSCLC -52.1% | 786-0 renal -3.41%

O=C(N/N=C/c1ccc(OC(F)F)c(OC2CCCC2)c1)c1cnn2c1NC(c1ccccc1)C2 (centres undefined)
inactive: NCI-H23 lung 97.5% | NCI-H322M lung 92.6% | HOP-62 NSCLC 84.9% | NCI-H460 lung 82.4% | HOP-92 NSCLC 80.6% | NCI-H522 lung 78.8% | A549/ATCC NSCLC 73.8% | 786-0 renal 89.2%

Cc1ccc2nc(NC(=O)CSC(=S)N3CCN(Cc4ccccc4)CC3)sc2c1
active: NCI-H23 lung 1.13% | NCI-H322M lung -71.8% | HOP-62 NSCLC -59.1% | NCI-H460 lung -70.9% | HOP-92 NSCLC -55.4% | A549/ATCC NSCLC 1.71% | 786-0 renal -21.1% | COLO 205 colon -63.3%

O=c1c2c(=NCCN3CCCC3)cc3c(=O)n(CCCN4CCOCC4)c(=O)c4ccc(c(O)n1CCCN1CCOCC1)c2c4-3
active: NCI-H23 lung -49% | NCI-H322M lung -10.8% | HOP-62 NSCLC -17.3% | NCI-H460 lung -8.16% | HOP-92 NSCLC -4.88% | A549/ATCC NSCLC 6.22% | 786-0 renal 1.28% | COLO 205 colon -55.8%

CC(=O)Nc1ccccc1-c1n[nH]c(=O)[nH]c1=O
active: HOP-92 NSCLC -10.8%
inactive: NCI-H23 lung 102% | NCI-H322M lung 105% | HOP-62 NSCLC 97.6% | NCI-H460 lung 104% | A549/ATCC NSCLC 116% | 786-0 renal 98.4% | COLO 205 colon 115%

CCOC(=O)C1=C(C)N2C(=NC3=C(CCCC/C3=C\c3ccccc3)C2c2ccccc2)S1 (centres undefined)
inactive: NCI-H23 lung 95.5% | NCI-H322M lung 92% | HOP-62 NSCLC 117% | NCI-H460 lung 99.1% | A549/ATCC NSCLC 99.1% | 786-0 renal 96.6% | COLO 205 colon 117%
active: HOP-92 NSCLC -2.46%

O=c1[nH]c(=O)n(Cc2ccc(F)cc2)cc1F
inactive: NCI-H23 lung 105% [50 µM] | NCI-H322M lung 107% [50 µM] | HOP-62 NSCLC 109% [50 µM] | NCI-H460 lung 108% [50 µM] | HOP-92 NSCLC 108% [50 µM] | A549/ATCC NSCLC 96% [50 µM] | 786-0 renal 105% [50 µM] | COLO 205 colon 115% [50 µM]

O=C1c2ccccc2-c2nnc(-c3ccc(Br)cc3)cc21
inactive: NCI-H23 lung 47% | NCI-H322M lung 86.8% | HOP-62 NSCLC 56.3% | NCI-H460 lung 81.6% | HOP-92 NSCLC 78.6% | 786-0 renal 82.3% | COLO 205 colon 99.7%
active: A549/ATCC NSCLC 1.3%

Cc1ccccc1-n1nnc(C(=O)Nc2nc(-c3ccccc3)c(-c3ccccc3)s2)c1C
inactive: NCI-H23 lung 76.3% [50 µM] | NCI-H322M lung 84.4% [50 µM] | HOP-62 NSCLC 84.8% [50 µM] | NCI-H460 lung 73.2% [50 µM] | HOP-92 NSCLC 62.3% [50 µM] | A549/ATCC NSCLC 65.4% [50 µM] | 786-0 renal 87.4% [50 µM] | COLO 205 colon 92.8% [50 µM]

O=[N+]([O-])c1ccc2nc(N/N=C/c3ccc(O)cc3)sc2c1
inactive: NCI-H23 lung 73.3% | NCI-H322M lung 58.8% | HOP-62 NSCLC 68.7% | NCI-H460 lung 48.5% | HOP-92 NSCLC 58.9% | A549/ATCC NSCLC 30.7% | 786-0 renal 50.9% | COLO 205 colon 89.9%

CN(C)c1ccc(/C=C(\C#N)c2cc3ccccc3n2C)cc1
inactive: NCI-H23 lung 34.6% | NCI-H322M lung 49.7% | HOP-62 NSCLC 62.1% | HOP-92 NSCLC 72.5% | A549/ATCC NSCLC 24.6% | 786-0 renal 38.6%
active: NCI-H460 lung 5.38% | COLO 205 colon -17.2%

CC(C)(C)[Si](C)(C)OC1[C@@H](O[Si](C)(C)C(C)(C)C)[C@@H](CNC(=O)NC(=O)C(F)(F)F)O[C@H]1n1cnc2c(NC(=O)Nc3ccccc3)ncnc21 (some centres undefined)
inactive: NCI-H23 lung 86.4% | NCI-H322M lung 97.6% | HOP-62 NSCLC 93% | NCI-H460 lung 36.1% | A549/ATCC NSCLC 51.4% | 786-0 renal 83.1% | COLO 205 colon 91.9%
active: HOP-92 NSCLC -11.4%

O=c1nc(NO)[nH]c(=O)n1Cc1ccccc1
active: HOP-92 NSCLC -3.57%
inactive: NCI-H23 lung 105% | NCI-H322M lung 120% | HOP-62 NSCLC 110% | NCI-H460 lung 109% | A549/ATCC NSCLC 111% | 786-0 renal 101% | COLO 205 colon 128%

CCN(CC)c1ccc(/C=C(\C#N)c2cc3ccccc3[nH]2)cc1
inactive: NCI-H23 lung 79.2% | NCI-H322M lung 88.7% | HOP-62 NSCLC 77.7% | NCI-H460 lung 24.4% | HOP-92 NSCLC 97% | A549/ATCC NSCLC 39.4% | 786-0 renal 80% | COLO 205 colon 45.3%

c1ccc(-c2n(Cc3ccc4ccccc4n3)c3ccccc3[n+]2Cc2ccc3ccccc3n2)cc1
inactive: NCI-H322M lung 14.3% | A549/ATCC NSCLC 13.7% | 786-0 renal 11.9%
active: NCI-H23 lung -5.45% | HOP-62 NSCLC -1.08% | NCI-H460 lung 1.2% | HOP-92 NSCLC -18.8% | COLO 205 colon -69.2%

N#C/C(=C\c1ccc[nH]1)c1cc2ccccc2[nH]1
inactive: NCI-H23 lung 39.1% | NCI-H322M lung 87.5% | HOP-62 NSCLC 85.1% | NCI-H460 lung 71.1% | HOP-92 NSCLC 76.9% | A549/ATCC NSCLC 54.2% | 786-0 renal 93.4% | COLO 205 colon 88.6%

Cc1c(C(=O)Nc2nc(-c3ccccc3)cs2)nnn1-c1cccc2ccccc12
inactive: NCI-H23 lung 33% [50 µM] | NCI-H322M lung 84.6% [50 µM] | HOP-62 NSCLC 87.9% [50 µM] | NCI-H460 lung 56.4% [50 µM] | HOP-92 NSCLC 70.7% [50 µM] | A549/ATCC NSCLC 43.9% [50 µM] | 786-0 renal 79.8% [50 µM] | COLO 205 colon 69.1% [50 µM]

COc1cc2nc(SCc3cc(OC)c(OC)c(OC)c3)n(-c3ccccc3OC)c(=O)c2cc1OC
inactive: NCI-H23 lung 79.9% | NCI-H322M lung 85.1% | HOP-62 NSCLC 93.2% | NCI-H460 lung 83.4% | HOP-92 NSCLC 65.8% | A549/ATCC NSCLC 88% | 786-0 renal 91.4% | COLO 205 colon 118%
